Source: PubChem
TRPV1 ag: HTS Assay for Compounds that Act as Agonists of the Vanilloid Receptor 1; TRPV1-expressing cells, Fluo-8 calcium influx, agonist mode; activation, % at 8.33 µM; AID 540275, 2011; 0.19% of 320,000 active; in the data active = activation above about 80%; inconclusive = between about 30% and that limit; also: 0% is about no effect
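Fluo-8 calcium influx in TRPV1-expressing cells, kinetic read (ex 480/em 520 nm). Compound added and read 3 min for agonist activity, followed by capsaicin at EC20 final and 2 min further read for enhancement.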
D1 ag: Allosteric Agonists of the Human D1 Dopamine Receptor: qHTS | D(1A) dopamine receptor (Homo sapiens), P21728 | HEK293 T-REx D1 cells, calcium flux, agonist mode | activation, % at 2 µM | 1% of 360,000 active | AID 504660, 2011; in the data active = activation above about 30%; also: 0% is about no effect
Target sequence (P21728 whole entry, looked up): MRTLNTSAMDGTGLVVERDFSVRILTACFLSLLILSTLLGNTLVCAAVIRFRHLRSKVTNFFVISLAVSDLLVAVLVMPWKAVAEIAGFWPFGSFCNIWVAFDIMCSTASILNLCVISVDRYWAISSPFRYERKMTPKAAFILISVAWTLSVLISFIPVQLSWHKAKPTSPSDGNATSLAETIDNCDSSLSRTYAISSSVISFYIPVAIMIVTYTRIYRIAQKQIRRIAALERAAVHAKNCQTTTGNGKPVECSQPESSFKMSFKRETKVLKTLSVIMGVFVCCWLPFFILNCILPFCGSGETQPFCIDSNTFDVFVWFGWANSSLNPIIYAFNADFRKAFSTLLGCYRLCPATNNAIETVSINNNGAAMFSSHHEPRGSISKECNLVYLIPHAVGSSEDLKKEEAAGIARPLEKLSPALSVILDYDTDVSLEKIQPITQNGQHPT
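Agonism was scored from calcium flux recorded over 180 s (1 read/s) after pintool compound addition, following a 10-cycle baseline. Cells were inducible force-coupled HEK293 TREx D1, plated overnight at 30 C and loaded with no-wash calcium dye.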
D1 antag: Antagonist of Human D 1 Dopamine Receptor: qHTS; HEK293 TREx D1 cells, calcium flux, dopamine EC80; active compounds read low; activity change, negative = inhibition, % at 10 µM; 3.2% of 360,000 active; in the data active = activity change below about -30%; also: % is scaled to controls: 0 for no effect and ±100 for the full control effect
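Cells carrying a force-coupled, tetracycline-inducible human D1 receptor report calcium flux. Each well gets a 10 s baseline, compound with 180 s monitoring, then an EC80 dopamine stimulus with a second 180 s kinetic read.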
TRPV1 potentiator: HTS Assay for Compounds that Act as Potentiators of the Vanilloid Receptor 1. TRPV1-expressing cells, Fluo-8 calcium influx, capsaicin EC20 potentiation. potentiation, % at 8.33 µM. 0.02% of 320,000 active. AID 540277, 2011; in the data active = potentiation above about 80%; inconclusive = between about 30% and that limit; also: 0% is about no effect
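Cells expressing TRPV1 were dye-loaded with Fluo-8 and read kinetically: 10 s baseline, 3 min after compound (agonist portion), then 2 min after EC20 capsaicin (allosteric enhancer portion). Calcium-bound dye fluorescence at 480/520 nm.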
D1 potentiator: Potentiators of Human D1 Dopamine Receptor: qHTS; HEK293 TREx D1 cells, calcium flux, dopamine EC20 potentiation; potentiation, % at 10 µM; 0.036% of 360,000 active; AID 504651, 2011; in the data active = potentiation above about 30%; also: 0% is about no effect
* = called active by the depositor; ! = not confirmed by another sample. Sampled rows, rich in hits. Any-hit rate of the full collection: about 4.2%.

Results for CCCOc1ccc(C(=O)Nc2ccc(NC(=O)c3ccccc3)c(Br)c2)cc1 ?
D1 ag: 2; D1 antag: -12; D1 potentiator: -3

Results for Cn1c(=O)c2c(nc(NCc3ccc4c(c3)OCO4)n2Cc2ccccc2Cl)n(C)c1=O ?
TRPV1 ag: -13; D1 ag: 1; D1 antag: -81*; TRPV1 potentiator: 5; D1 potentiator: 0

What do the screens show for `CCCCCCCCCC(=O)N1c2ccccc2NC(=O)C1CC(=O)Nc1ccc(C(=O)O)cc1` (stereo unspecified)?
TRPV1 ag: 14; D1 ag: 39*; D1 antag: 14; TRPV1 potentiator: -5; D1 potentiator: -5

What do the screens show for `CCC(C)NC(=O)CN1C(=O)c2cccnc2Oc2ccc(C)cc21` (stereo unspecified)?
D1 ag: 1; D1 antag: -7; D1 potentiator: -8

Results for COc1ccc(CNC(=S)NCc2ccc(Cl)cc2)cc1OC ?
TRPV1 ag: 97*; D1 ag: 22; D1 antag: -13; TRPV1 potentiator: 5; D1 potentiator: -2

Results for CCN(c1ccc(OC)cc1)S(=O)(=O)c1nnc(NC(=O)c2ccccc2Cl)s1 ?
TRPV1 ag: 1; D1 ag: 2; D1 antag: -42*!; TRPV1 potentiator: 7; D1 potentiator: -7

What do the screens show for `Cc1ccc(-c2nc3ccc(Cl)cn3c2Nc2ccc3c(c2)OCCO3)s1`?
D1 ag: 2; D1 antag: -8; D1 potentiator: 4

What do the screens show for `O=C(c1ccc(Cl)cc1)N1CCCCC1CCN1CCOCC1` (stereo unspecified)?
D1 ag: -1; D1 antag: -5; D1 potentiator: 5

How did CCOC(=O)N1CCc2c(sc(NCc3ccc(OC)c(Br)c3)c2C(=O)Nc2cc(OC)ccc2OC)C1 do in these assays?
D1 ag: 2; D1 antag: -2; D1 potentiator: -4

What do the screens show for `CC(=O)Nc1ccc(S(=O)(=O)Nc2ccc3c(c2)OCCO3)cc1Cl`?
TRPV1 ag: -2; D1 ag: 13; D1 antag: -31*; TRPV1 potentiator: 12; D1 potentiator: -11

How did CCCCS(=O)(=O)c1oc(-c2cccs2)nc1S(=O)(=O)c1ccc(F)cc1 do in these assays?
D1 ag: 81*; D1 antag: 1; D1 potentiator: 4

What do the screens show for `Cc1c(C(=O)N2CCCCC2)c(S(=O)(=O)N2CCN(c3ccc(Cl)cc3)CC2)c(C)n1C`?
TRPV1 ag: -1; D1 ag: 7; D1 antag: -32*; TRPV1 potentiator: -2; D1 potentiator: -10

Results for COc1ccc(C(C(=O)NCc2ccccc2)N(C(=O)Cn2nnc3ccccc32)c2ccc(F)cc2)cc1 (stereo unspecified) ?
D1 ag: 5; D1 antag: 2; D1 potentiator: -1

Results for CCN(CCCNC(=O)CN1N=C(c2ccccc2)CCC1=O)c1ccccc1 ?
D1 ag: -2; D1 antag: -5; D1 potentiator: 0

What do the screens show for `CCC(=Nc1ccccc1)C1=C(O)CCCC1=O`?
TRPV1 ag: -3; D1 ag: 2; D1 antag: 5; TRPV1 potentiator: 0; D1 potentiator: -2

What do the screens show for `CN1CCN(c2ccc(NC(=O)COc3cccc4ccccc34)cc2)CC1`?
TRPV1 ag: -1; D1 ag: 4; D1 antag: -26; TRPV1 potentiator: 3; D1 potentiator: -20

Results for O=C(NCCCNc1ccc(C(F)(F)F)cc1[N+](=O)[O-])c1cc(F)c(F)cc1Cl ?
TRPV1 ag: 13; D1 ag: 16; D1 antag: -43*; TRPV1 potentiator: -13; D1 potentiator: -5

Results for Nc1nc(COC(=O)CCC(=O)c2ccccc2)nc(Nc2ccccc2)n1 ?
TRPV1 ag: -7; D1 ag: 3; D1 antag: -32*; TRPV1 potentiator: 6; D1 potentiator: -11

What do the screens show for `N#CC(C#N)=C/C=C(\Nc1ccc(Cl)cc1)c1ccc(Cl)cc1`?
TRPV1 ag: inconclusive; D1 ag: 79*; D1 antag: -28; TRPV1 potentiator: -2; D1 potentiator: -10

How did CCOc1ccc(/C=C2\SC(=S)N(CCC(=O)N(CCO)c3ccccc3)C2=O)cc1 do in these assays?
TRPV1 ag: -3; D1 ag: 9; D1 antag: -31*; TRPV1 potentiator: 3; D1 potentiator: -3

Results for CCOc1ccc(CC(=O)Nc2ccc3nc(N4CCCCC4)cc(C)c3c2)cc1OCC ?
D1 ag: 2; D1 antag: 11; D1 potentiator: 0

Results for COc1ccc(N2CCN(C(=O)c3ccc(Cl)c(S(=O)(=O)N4CCCC4)c3)CC2)cc1 ?
TRPV1 ag: 7; D1 ag: 1; D1 antag: -34*; TRPV1 potentiator: -10; D1 potentiator: -3

How did FC(F)(F)c1cccc(Nc2nc3nonc3nc2Nc2ccc(Cl)cc2)c1 do in these assays?
D1 ag: 51*; D1 antag: -48*; D1 potentiator: -5

How did CCc1ccccc1OCCCN1CCCC1 do in these assays?
TRPV1 ag: -5; D1 ag: 5; D1 antag: -27; TRPV1 potentiator: -10; D1 potentiator: -1

How did O=S(=O)(c1cccc(F)c1)N1CCN(S(=O)(=O)c2ccc3c(c2)OCCO3)CC1 do in these assays?
D1 ag: 1; D1 antag: -8; D1 potentiator: 5

Results for Cc1cccc(CSc2nnc(-c3cccs3)n2Cc2ccco2)c1 ?
TRPV1 ag: 4; D1 ag: 9; D1 antag: -36*; TRPV1 potentiator: 11; D1 potentiator: -9

How did Cc1ccc(/C=C/C(=O)NCCCc2ccccc2)cc1 do in these assays?
TRPV1 ag: -5; D1 ag: 22; D1 antag: -40*; TRPV1 potentiator: 11; D1 potentiator: -8

What do the screens show for `COc1ccc(C(CNC(=O)COc2ccc(Cl)c(C)c2)N2CCOCC2)cc1` (stereo unspecified)?
D1 ag: -2; D1 antag: -4; D1 potentiator: 1

How did Cc1ccc(-c2nnn(C/C(N)=N/O)n2)cc1 do in these assays?
TRPV1 ag: -4; D1 ag: 6; D1 antag: -39*; TRPV1 potentiator: 2; D1 potentiator: -2

Results for O=C(Nc1cccc(F)c1)Nc1ccc2c(c1)CCC2 ?
TRPV1 ag: inconclusive; D1 ag: 20; D1 antag: -84*; TRPV1 potentiator: -8; D1 potentiator: -10

Results for O=C(c1cc(-c2ccc(F)cc2)nc2ccccc12)N1CCN(C2CCS(=O)(=O)C2)CC1 (stereo unspecified) ?
TRPV1 ag: -1; D1 ag: 0; D1 antag: -32*; TRPV1 potentiator: -2; D1 potentiator: 1
